The sample as a whole holds a higher share of hits than the screen did.
AMA1 RON2 block: disrupts binding of P. falciparum AMA1 to RON2; AlphaScreen AMA1-biotinylated RON2 peptide binding; Potency, µM (top dose mostly 58.2 µM), inactives show at the highest dose activity change, negative = inhibition, actives largely listed as inhibitors; hit rate 0.2% among 360,000; AID 720542; active = well fitted inhibition curve with a large enough effect; inconclusive = small, poorly fitted or top-dose-only effect; inactive = no such curve, though single readings can be large or run the other way;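 note: potency is the fitted concentration of half-maximal effect; 0% = vehicle wells and -100% = peptide control; nearly all actives have a fitted effect of over 45% in size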
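AMA1 (3D7) with his tag at 25 nM final met compounds first, then biotinylated RON2 peptide at 25 nM; detection used donor plus acceptor beads, 10 µg/mL apiece, read by AlphaScreen after 30 min at room temperature.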
Shiga toxin inh: inhibitors of Shiga toxin in Vero cells. Vero cells, Shiga toxin protein synthesis inhibition reporter. inhibition, % at 38.7 µM. hit rate 9.2% among 290,000; in the data active = inhibition mostly above about 28%, no sharp cut-off; inactive = mostly below about 43%; note: 0% is about no effect
MARV entry inh: Marburg virus entry inhibition | Potency, µM (titrated, usually from 37.8 µM), without a hit: top-dose activity change, negative = inhibition, actives largely listed as inhibitors | Marburg virus pseudotyped entry inhibition, cell reporter | hit rate 1.8% among 300,000; calls by dose curve; tested in HEK293 cells; note: potency is the fitted concentration of half-maximal effect; % is set by controls: 0 for no effect and ±100 for the full control effect
Cycloheximide cs: affects cycloheximide protein synthesis inhibition readout, counter-screen | max response, % | hit rate 12% among 300,000 | cell reporter, cycloheximide protein synthesis inhibition counterscreen; in the data active = max response mostly above about 13%, no sharp cut-off; inactive = mostly below about 14%; note: read at 38.3 µM for the half of the compounds with a filed dose; 0% is about no effect
Lassa entry inh: Lassa virus entry inhibition. hit rate 1.2% among 300,000. Potency, µM (highest dose often 37.9 µM), for the others: at the top dose activity change, negative = inhibition, actives largely listed as inhibitors. Lassa virus pseudotype entry inhibition, cell reporter. AID 540256; calls by dose curve; tested in HEK293 cells; note: potency is the fitted concentration of half-maximal effect; % is set by controls: 0 for no effect and ±100 for the full control effect; nearly all actives have a fitted effect of over 50% in size
The depositor's hits bear a star; ? = inconclusive; . = no result given; ! = repeats disagree; [ ] = remark or other dose.

SMILES | AMA1 RON2 block | Shiga toxin inh | MARV entry inh | Cycloheximide cs | Lassa entry inh
O=C(Cc1ccccc1)N/N=C/c1ccc(-c2ccc([N+](=O)[O-])cc2)o1 | -7.4% | -0.4 | 5.0% | 0.6 | -24.0%
O=C(NC1CCCc2ccccc21)c1c(F)cccc1Cl (stereo not given) | -1.5% | -4.8 | 3.9%[46.1 µM] | -2.4 | -9.8%
COc1ccccc1C(=O)Nc1ccc2c(c1)CN(Cc1cnc(C)s1)CC2 | -14.6% | 29.0* | ? | 11.5* | 10.2%
CN(Cc1ccccc1)C(=O)CCC1CCN(C(=O)CC2=CCCCC2)CC1 | -19.4% | 21.4 | . | 26.1 | .
COc1ccccc1[C@H]1/C(=C(\O)c2ccc(C)cc2)C(=O)C(=O)N1Cc1ccco1 | . | . | -0.9%[46.1 µM] | . | .
Cc1ccc(NC(=O)CN2C(=O)NC3(CCc4ccccc43)C2=O)cc1S(=O)(=O)N1CCCCC1 (stereo not given) | -0.9% | . | -15.3% | . | -15.9%
C/C(=N\Nc1nccnc1Cl)c1ccc(O)c(C)c1 | 18.4% | . | ? | 28.1* | ?
CN(c1ccc([N+](=O)[O-])cc1/C=N/NC(=O)COc1ccccc1)C1CCCCC1 | 2.9% | -13.8 | 3.6% | -3.9 | -30.2%
O=C(O)C1CC=C(Cl)CC1C(=O)NC1CCCCC1 (stereo not given) | 15.6% | -4.4 | -27.0%[46.1 µM] | -1.7 | ?
CC1CC1c1ccc(/C=C(\C#N)C(=O)Nc2ccc(Cl)cc2)o1 (stereo not given) | -7.1% | 113.3* | ? | 63.0* | ?
O/N=C\c1ccc(-c2ccccc2)o1 | -21.1% | 92.5* | ? | 21.3* | 21.5%
CCOC(=O)c1oc2ccccc2c1N | -15.0% | 66.9* | 16.8% | 27.4* | -0.6%
C/C(=N\Nc1nccnc1Cl)c1ccc([N+](=O)[O-])cc1 | 100.6% | 66.1* | 15.9% | 40.6* | 0.2%
N#Cc1ccc(-n2nccc2-c2cnc3n(c2=O)CCS3)cc1 | -1.7% | 2.1 | 16.4%[46.1 µM] | 25.6* | 0.5%
CC(C)(C)N1C(=O)[C@H]2[C@H]3[C@H](O)[C@H](O)C/C(=N\OCc4ccccc4)[C@H]3CC[C@H]2C1=O | . | . | -9.5%[14.2 µM] | . | .
COc1ccc(Nc2nc3c(S(=O)(=O)c4ccc(Br)cc4)nnn3c3ccsc23)c(OC)c1 | . | . | . | . | -1.5%[46.1 µM]
Cc1ccccc1OCC(O)CN1C(=O)c2ccccc2C1=O (stereo not given) | -2.0% | 38.7* | . | 37.1* | .
O=[N+]([O-])c1ccc(NN=C2CC3CCC2C3)c([N+](=O)[O-])c1 (stereo not given) | -2.3% | . | . | . | .
O=C(CC1CC2CCC1C2)OCC(=O)c1c[nH]c2ccccc12 (stereo not given) | ? | 148.0* | 13.0% | 52.6* | -26.7%
Cc1ccc2nc(C3CCCCC3)[nH]c2c1 | -0.9% | 42.2* | . | 38.2* | .
O=C(Nc1nc2c(ccc3ccccc32)s1)c1ccco1 | 14.3% | 101.8* | 14.6µM* | 46.9* | ?
CC1(C(=O)NC(=S)N(Cc2ccccc2)c2ccccn2)CC1(Cl)Cl (stereo not given) | -13.2% | 30.5 | -3.9% | 21.7* | 4.5%
CCCNC(=O)/C=C/c1ccc(C(C)C)cc1 | -5.9% | 64.3* | ? | 47.2* | 18.4µM*
CCOCC(=O)Nc1c(C(=O)OCC)oc2ccccc12 | 0.0% | -15.3 | 1.3% | -1.6 | 2.0%
COc1ccc2[nH]c3c(c2c1)CCN1C(=O)N([C@@H](C)C(=O)NCc2ccccc2)C(=O)[C@]31C | 8.4% | 9.5 | . | -3.7 | .
SMILES | AMA1 RON2 block | Shiga toxin inh | MARV entry inh | Cycloheximide cs | Lassa entry inh
O=C(CN1CCN(Cc2ccc(Cl)cc2)C1=O)NCCCN1CCOCC1 | -5.7% | -5.4 | . | -5.5 | .
CCOc1ccc(-c2cc(C(=O)N3CCN(C)CC3)c3ccccc3n2)cc1 | 12.2% | 49.6* | ? | 38.2* | -28.5%
C=CCc1ccccc1OCC(O)CN1C(=O)c2ccccc2C1=O (stereo not given) | 0.0% | -2.0 | 0.1% | 1.2 | 5.8%
O=c1[nH]c(=O)n([C@H]2C[C@H](O)[C@@H](CO)O2)cc1F | -4.3% | 17.7 | ? | -1.8 | 0.291µM*
S=C(c1ccc(-c2ccc(Cl)cc2Cl)o1)N1CCCCC1 | ? | 77.7* | ? | 41.9* | -15.1%
CCOc1ccc(-n2c(C)cc(C(=O)CCl)c2C)cc1 | -17.3% | -5.9 | ? | 14.1 | 10µM*
Cc1ccc(NC(=O)CSc2nncn2N)cc1C | -2.9% | 0.6 | . | 2.8 | .
COc1ccccc1CNC(=O)c1cnc2sc(N3CCCCCC3)nn2c1=O | . | . | . | . | -4.1%[46.1 µM]
C/C(=N\Nc1nccnc1Cl)c1ccc(Br)cc1 | 44.3% | 77.6* | . | 29.7* | .
c1ccc2cc(CCO[C@H]3CCCCO3)ncc2c1 | 13.0% | . | . | . | .
Fc1ccc(Oc2ccnc(Cl)n2)c(Cl)c1 | -1.1% | . | -20.1%[46.1 µM] | . | ?
CN(C)[C@@H]1C(=O)C(C(N)=O)=C(O)[C@@]2(O)C(=O)C3=C(O)c4c(O)cccc4[C@@](C)(O)[C@H]3[C@H](O)[C@@H]12 | 1µM* | -4.5 | ? | -2.4 | ?
O=C(Nc1ccc2nc(-c3ccc(Br)o3)[nH]c2c1)c1cccs1 | -16.9% | 52.4* | ? | 44.8* | ?
COC(=O)[C@H](Cc1ccccc1)NC(=O)N(C)Cc1ccccc1 | 8.8% | 26.7 | 1.0%[46.1 µM] | 17.9* | 0.6%
Cc1cc2oc(=O)cc(CN3CCCCC3)c2cc1C | 0.3% | 21.5 | . | 5.7 | .
Cc1ccc(-n2nc3c(c2NC(=O)c2c(-c4ccccc4Cl)noc2C)CSC3)cc1 | -8.4% | -3.2 | ? | 20.9 | ?
C[C@@]12CCC3[C@@](CCC4[C@@]3(C)CCC[C@@]4(C)C(=O)N3CCOCC3)(CC1=O)C2 (stereo not given in full) | -1.1% | . | . | . | .
Cc1cc(C)cc(Oc2ccc(N)cc2)c1 | -13.6% | 12.2 | -13.4% | 9.3 | ?
CCc1ccccc1NC(=O)/C(C#N)=C/c1ccc(Sc2ccccc2)o1 | -7.2% | 8.8 | -35.5% | -1.1 | 7.8%
CCOC(=O)N1CCN(C(=O)c2cc(-c3ccc(OCC)cc3)nc3ccccc23)CC1 | 0.0% | 65.8* | ? | 37.3* | 4.61µM*
Clc1ccc2nc(C3CCN(Cc4ccccc4)CC3)[nH]c2c1 | -0.6% | -8.0 | ? | -3.1 | ?
COc1ccccc1-c1ccc(/C=N/O)o1 | -11.6% | 36.3 | -2.4% | 10.7 | ?
Cc1cccc(C)c1NC(=O)Cn1c(=O)n(Cc2ccccc2)c(=O)c2c(C)c(C(=O)N(C)C)sc21 | . | . | . | . | -0.8%[46.1 µM]
COC(=O)c1oc2ccc(Br)cc2c1-n1cccc1 | 3.5% | -5.7 | 1.2% | -4.2 | 11.5%
O=[N+]([O-])c1ccc(N/N=C2\CC3CC=CC23)c([N+](=O)[O-])c1 (stereo not given) | 14.1µM* | 43.5 | 0.5%[46.1 µM] | 4.9 | -16.1%
